Here are results for eight compounds from PubChem BioAssay (Tox21).

Unmarked numbers belong to inactive results. Records with an inconclusive call do not appear. Activity calls are given as the source filed them. Unless noted, calls follow the shape of the dose curve; as a rule, active = well fitted curve in the direction sought with a large enough effect in the repeat runs; inconclusive = weak or mixed curves; inactive = no such curve, though single readings can be large; an effect the other way counts as inactive or inconclusive.

Test [1] in a line: qHTS assay to identify small molecule agonists of the estrogen receptor alpha (ER-alpha) signaling pathway in the presence of an antagonist - cell viability counter screen (AID 1259386).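 Also: series mostly up to about 92 µM; cells exposed to compounds for 22 h at 37 °C before the viability read; nearly all actives have a fitted effect of over 30% in size.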 The procedure, abridged:
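The test measures whether compounds kill ER-alpha reporter cells (VM7Luc4E2) under antagonist co-treatment (ICI-182,780, 10.0nM). Fluorescence from CellTiter-Fluor is read after a 22hr exposure.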

The target in test [2] is Progesterone receptor (Homo sapiens) (UniProt P06401). Description: qHTS assay to identify small molecule antagonists of the progesterone receptor (PR) signaling pathway (AID 1346795; active = well fitted inhibition curve with a large enough effect in the signal ratio in the repeat runs, not every such curve was filed as active; the % refers to the signal ratio; also: potency is read from the fitted curve at half-maximal effect). The procedure, abridged: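 Antagonist mode with agonist R5020 at 1 nM final and 16 hr incubation at 37C. Reporter was beta-lactamase driven by UAS in HEK293T (PR-UAS-bla), 2% charcoal-stripped serum; signal from LiveBLAzer FRET substrate, 2 hr at room temperature.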
Progesterone receptor (Homo sapiens), sequence (P06401 whole entry, looked up): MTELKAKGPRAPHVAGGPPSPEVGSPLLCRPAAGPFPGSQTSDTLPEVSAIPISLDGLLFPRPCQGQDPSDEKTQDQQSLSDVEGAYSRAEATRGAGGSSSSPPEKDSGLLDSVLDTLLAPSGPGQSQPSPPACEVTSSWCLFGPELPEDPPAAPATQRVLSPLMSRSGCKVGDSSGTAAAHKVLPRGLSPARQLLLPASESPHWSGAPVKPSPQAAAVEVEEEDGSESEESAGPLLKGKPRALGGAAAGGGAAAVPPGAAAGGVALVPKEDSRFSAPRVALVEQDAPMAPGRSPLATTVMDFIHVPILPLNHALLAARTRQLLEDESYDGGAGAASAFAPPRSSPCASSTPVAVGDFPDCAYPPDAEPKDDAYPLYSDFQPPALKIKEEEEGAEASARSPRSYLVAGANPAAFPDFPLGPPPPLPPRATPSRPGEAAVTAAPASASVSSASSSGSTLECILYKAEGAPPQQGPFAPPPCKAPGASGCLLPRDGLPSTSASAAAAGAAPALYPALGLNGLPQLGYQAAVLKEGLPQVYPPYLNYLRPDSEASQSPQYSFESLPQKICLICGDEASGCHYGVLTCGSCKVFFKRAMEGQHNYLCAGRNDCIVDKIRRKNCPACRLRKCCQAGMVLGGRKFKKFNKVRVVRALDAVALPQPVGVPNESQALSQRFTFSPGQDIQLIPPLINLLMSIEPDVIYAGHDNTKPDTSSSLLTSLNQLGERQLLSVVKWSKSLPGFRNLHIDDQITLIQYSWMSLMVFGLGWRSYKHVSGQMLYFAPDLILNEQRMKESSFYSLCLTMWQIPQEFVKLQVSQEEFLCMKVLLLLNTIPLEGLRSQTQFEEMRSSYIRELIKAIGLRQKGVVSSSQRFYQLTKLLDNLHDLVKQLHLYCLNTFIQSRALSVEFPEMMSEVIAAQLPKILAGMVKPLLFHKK

The nature of test [3]: qHTS assay to identify small molecule antagonists of the progesterone receptor (PR) signaling pathway - cell viability counter screen (AID 1346798). Also: nearly all actives have a fitted effect of over 50% in size. Also: potency is read from the fitted curve at half-maximal effect. The procedure, abridged:
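Cytotoxicity read as CellTiter-Glo luminescence (30 min, room temperature) in the same wells as the beta-lactamase readout. HEK293T PR-UAS-bla cells in charcoal-stripped 2% FBS received compound and R5020, then 16 h at 37C, 5% CO2.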
On the technique in general: Quantitative high-throughput screening tests each substance at several concentrations.

Test [4] is described as follows: qHTS assay to identify small molecule antagonists of the TGF-beta/Smad signaling pathway - cell viability counter screen (AID 1346824). Also: nearly all actives have a fitted effect of over 50% in size. The procedure, abridged:
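Cytotoxicity counter-screen run in the same wells as the beta-lactamase Smad reporter read: CellTiter-Glo luminescence after 30 min at room temperature. HEK 293T SBE-bla cells had 5 hr compound exposure at 37 C with TGF-beta1 (0.25 ng/mL stock).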

Test [5] is described as follows: qHTS assay to identify small molecule agonists of the TGF-beta/Smad signaling pathway - cell viability counter screen (AID 1346829). Also: top concentration of the series differs between compounds; nearly all actives have a fitted effect of over 45% in size. The procedure, abridged: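 In parallel with the Smad reporter read, viability of HEK 293T cells stably carrying SBE-bla is quantified by ATP luminescence following 5 hr compound treatment.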
In test [6] the target is Thyrotropin-releasing hormone receptor (Homo sapiens) (UniProt P34981). Description: qHTS assay to identify small molecule antagonists of the thyrotropin-releasing hormone receptor (TRHR) signaling pathway (AID 1346877; active = well fitted inhibition curve with a large enough effect in the repeat runs, not every such curve was filed as active; also: series mostly up to about 51 µM). The procedure, abridged: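 Overnight-plated (18 h, 37 °C) HEK293 cells expressing TRHR were dye-loaded 2 h, treated with compound, then stimulated with TRH at 1 nM final. Fluorescence intensity was captured every second for 3 min.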
Thyrotropin-releasing hormone receptor (Homo sapiens), sequence (P34981 whole entry, looked up): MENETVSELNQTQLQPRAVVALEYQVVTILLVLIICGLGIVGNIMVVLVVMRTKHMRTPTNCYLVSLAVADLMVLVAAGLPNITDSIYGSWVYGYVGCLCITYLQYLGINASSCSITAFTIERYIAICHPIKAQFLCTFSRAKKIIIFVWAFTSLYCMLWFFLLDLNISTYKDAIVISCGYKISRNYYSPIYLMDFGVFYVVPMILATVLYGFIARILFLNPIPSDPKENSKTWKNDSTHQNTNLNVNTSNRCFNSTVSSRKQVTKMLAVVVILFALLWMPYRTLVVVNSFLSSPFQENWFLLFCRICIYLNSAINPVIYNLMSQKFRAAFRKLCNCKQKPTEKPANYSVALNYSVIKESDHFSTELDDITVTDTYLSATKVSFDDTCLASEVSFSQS

The target is the same in test [7]. Kind of test: qHTS assay to identify small molecule agonists of the thyrotropin-releasing hormone receptor (TRHR) signaling pathway (AID 1346891; calls by dose curve; also: series mostly up to about 58 µM). The procedure, abridged:
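Agonist-mode intracellular calcium readout: kinetic fluorescence over 3 min at 1 s intervals after compound addition to TRHR-HEK293 cells (18 h seeded, 2 h dye-loaded at 37 C). Fifteen concentrations, triplicates.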

A short description of test [8]: Human pregnane X receptor (PXR) small molecule agonists, qHTS cell viability counter screen (AID 1346977). Also: nearly all actives have a fitted effect of over 50% in size. The method in brief:
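Same-well viability read: CellTiter-Fluor added after 23 hr compound exposure, fluorescence measured 1 hr later. Cells were PXR-Luc HepG2 seeded at 2,000/well in 5% charcoal-stripped FBS medium, rested 5 hr before dosing at 37 C.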

Test [9] in a line: Caspase-3/7 induction in HepG2 cells by small molecules, qHTS assay (AID 1346978). Also: nearly all actives have a fitted effect of over 15% in size. The procedure, abridged: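 Caspase-3/7 induction was measured by Caspase-Glo 3/7 luminescence (30 min, room temperature) after a 17 hr compound exposure of wild-type HepG2 cells seeded at 2,000 per well and pre-incubated 5 hr.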
The nature of test [10]: Caspase-3/7 induction in CHO-K1 cells by small molecules, qHTS cell viability counter screen (AID 1346979). Also: nearly all actives have a fitted effect of over 35% in size. Also: potency is read from the fitted curve at half-maximal effect. The method in brief: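 Cytotoxicity counter screen: CellTiter-Fluor added to compound-treated wild-type CHO-K1 cells at 16 h (37C, 5% CO2), fluorescence measured 1 h later; same wells as caspase-3/7 measurement.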
A short description of test [11]: Caspase-3/7 induction in CHO-K1 cells by small molecules, qHTS assay (AID 1346980). Also: nearly all actives have a fitted effect of over 15% in size. The procedure, abridged: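 Luminescent Caspase-Glo 3/7 read (30min, room temperature) quantified apoptosis induction. Cells were wild-type CHO-K1, treated with compound for 17hr at 37 C and 5% CO2.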
A short description of test [12]: Caspase-3/7 induction in HepG2 cells by small molecules, qHTS cell viability counter screen (AID 1346981). Also: series mostly up to about 92 µM; nearly all actives have a fitted effect of over 30% in size. The method in brief:
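Treatment of HepG2 cells with DMSO-delivered compounds ran 16 hr at 37 C following a 5-hr pre-incubation of 2,000 cells/well. CellTiter-Fluor fluorescence, read after 1 hr, served as the viability measure in a qHTS format.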

The target of test [13] is Nuclear receptor subfamily 1 group I member 2 (Homo sapiens) (UniProt O75469). Kind of test: Human pregnane X receptor (PXR) small molecule agonists, qHTS assay (AID 1346982). Also: nearly all actives have a fitted effect of over 35% in size. Also: potency is read from the fitted curve at half-maximal effect. The procedure, abridged: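 Stable HepG2 line reporting PXR-mediated CYP3A4 expression via luciferase. Treatment: 24 hr with compounds in DMSO at 37 C. Detection: ONE-Glo luminescence.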
Nuclear receptor subfamily 1 group I member 2 (Homo sapiens), sequence (O75469 whole entry, looked up): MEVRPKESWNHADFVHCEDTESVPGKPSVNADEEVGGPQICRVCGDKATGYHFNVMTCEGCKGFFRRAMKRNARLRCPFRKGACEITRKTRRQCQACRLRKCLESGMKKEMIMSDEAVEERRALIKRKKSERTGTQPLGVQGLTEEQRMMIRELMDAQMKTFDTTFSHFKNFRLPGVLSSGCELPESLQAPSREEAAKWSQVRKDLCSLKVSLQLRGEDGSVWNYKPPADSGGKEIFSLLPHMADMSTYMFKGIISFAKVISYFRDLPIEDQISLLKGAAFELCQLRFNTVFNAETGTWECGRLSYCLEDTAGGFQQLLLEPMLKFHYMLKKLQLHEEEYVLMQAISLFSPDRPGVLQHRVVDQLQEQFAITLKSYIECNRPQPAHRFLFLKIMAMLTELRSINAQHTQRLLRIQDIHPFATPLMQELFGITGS
In test [14] the target is Cytochrome P450 2D6 (Homo sapiens) (UniProt P10635). Kind of test: Cytochrome P450 Family 2 Subfamily D Member 6 (CYP2D6) small molecule antagonists: luciferase reporter qHTS assay (AID 1671196). Also: nearly all actives have a fitted effect of over 50% in size. Also: potency is read from the fitted curve at half-maximal effect. The procedure, abridged:
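Chemicals tested for interference with CYP2D6 activity; proluciferin substrate, NADPH regeneration, 1 h at room temperature, luminescent detection.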
Background: In a reporter assay the amount or activity of a reporter protein is the signal.

A short description of test [15]: qHTS assay to identify small molecule agonists of the TGF-beta/Smad signaling pathway (AID 1346859; active = well fitted activation curve with a large enough effect in the signal ratio in the repeat runs, not every such curve was filed as active; the % refers to the signal ratio; also: series mostly up to about 77 µM). The procedure, abridged: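 Fluorescence (ex 405 nm; em 460 and 530 nm) was read 2 h after LiveBLAzer FRET substrate at RT. The preceding compound treatment of overnight-plated SBE-bla HEK293T cells lasted 5 h at 37 C.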
A short description of test [16]: qHTS assay to identify small molecule agonists of the progesterone receptor (PR) signaling pathway - cell viability counter screen (AID 1346799; calls by dose curve; also: nearly all actives have a fitted effect of over 45% in size; also: potency is read from the fitted curve at half-maximal effect). The method in brief:
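Cytotoxicity measured by CellTiter-Glo luminescence (30 min, RT) in the same wells as the PR beta-lactamase agonist read. Those HEK293T cells had 16 h compound treatment at 37 C in 2% charcoal-stripped FBS medium.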

In test [17] the target is Nuclear receptor subfamily 1 group I member 2 (Rattus norvegicus) (UniProt Q9R1A7). Description: Rat pregnane X receptor (rPXR) activation by small molecules, qHTS assay (AID 1346983). Also: nearly all actives have a fitted effect of over 20% in size. The conditions noted are these: rPXR luciferase reporter cells, One-Glo luminescence, 24 h; hits give high values. The procedure, abridged:
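Luminescent readout (One-Glo luciferase, 30 min room temperature) followed 24 hr compound treatment at 37 C of rPXR cells plated 2,000 per well and preincubated 5hr; qHTS format with compounds delivered in DMSO.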

In test [18] the target is Nuclear receptor subfamily 1 group I member 2 (Homo sapiens) (UniProt O75469). Kind of test: CYP3A4 induction through human pregnane X receptor (PXR) by small molecules, qHTS assay (AID 1346984). Also: nearly all actives have a fitted effect of over 40% in size. The method in brief: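 After 24 h at 37C with compound, DPX-2 cells (HepG2, co-transfected PXR response element and CYP3A4 promoter-luciferase) got 3uM final P450-Glo Luciferin-IPA for 3 h; One-Glo luminescence followed.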

The target is the same in test [19]. Kind of test: Human pregnane X receptor (PXR) activation by small molecules, qHTS assay (AID 1346985). Also: nearly all actives have a fitted effect of over 40% in size. The method in brief: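 DPX-2 cells (HepG2 co-transfected with a PXR response element and a CYP3A4-promoter luciferase construct) were seeded at 2,000 per well, rested 5 hr at 37C, then exposed to DMSO-dissolved compounds for 24 hr. Activation was read as luciferase luminescence.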
% is scaled to controls: 0 for no effect and ±100 for the full control effect.

Cytochrome P450 2D6 (Homo sapiens), sequence (P10635 whole entry, looked up): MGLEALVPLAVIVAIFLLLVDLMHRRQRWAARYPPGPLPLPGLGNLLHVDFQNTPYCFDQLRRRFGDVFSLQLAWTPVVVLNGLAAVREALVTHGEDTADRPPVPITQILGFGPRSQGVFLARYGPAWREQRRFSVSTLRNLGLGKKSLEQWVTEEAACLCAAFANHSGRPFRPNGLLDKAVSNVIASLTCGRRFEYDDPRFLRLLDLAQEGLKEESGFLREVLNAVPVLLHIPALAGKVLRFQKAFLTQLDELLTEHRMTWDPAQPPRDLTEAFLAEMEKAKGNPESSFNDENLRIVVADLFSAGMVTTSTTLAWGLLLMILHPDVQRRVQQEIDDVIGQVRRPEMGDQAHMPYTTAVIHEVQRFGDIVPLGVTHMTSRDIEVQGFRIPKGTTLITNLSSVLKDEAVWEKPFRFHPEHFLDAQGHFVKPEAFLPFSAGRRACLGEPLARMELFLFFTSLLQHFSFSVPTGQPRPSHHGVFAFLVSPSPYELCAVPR
Nuclear receptor subfamily 1 group I member 2 (Rattus norvegicus), sequence (Q9R1A7 whole entry, looked up): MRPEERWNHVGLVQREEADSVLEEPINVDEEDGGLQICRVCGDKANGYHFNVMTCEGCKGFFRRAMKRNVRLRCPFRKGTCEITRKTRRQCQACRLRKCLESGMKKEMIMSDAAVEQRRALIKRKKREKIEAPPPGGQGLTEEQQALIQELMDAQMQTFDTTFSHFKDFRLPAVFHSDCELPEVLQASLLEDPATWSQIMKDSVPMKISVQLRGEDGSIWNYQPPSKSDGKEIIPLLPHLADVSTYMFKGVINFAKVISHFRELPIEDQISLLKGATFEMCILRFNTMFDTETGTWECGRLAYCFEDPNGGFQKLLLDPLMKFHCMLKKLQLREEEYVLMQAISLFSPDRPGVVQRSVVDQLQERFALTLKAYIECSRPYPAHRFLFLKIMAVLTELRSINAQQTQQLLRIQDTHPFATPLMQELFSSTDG

In the case of `CCOC(=O)NNc1ccc(N(CC)CC(C)O)nn1` (centres undefined), the Potency entry in test [1], in test [2], in test [3], in test [4], in test [5] and in test [6] was “inactive” in each case. The Potency entry in test [8], in [9], in test [10], in test [11], in test [12] and in test [13] was “inactive” throughout. Moreover, the Potency entry in test [14] was “inactive”. Besides, in [7], the result was inactive.
Consider `C[Si](Cl)(c1ccccc1)c1ccccc1`, for which the Potency entry in test [1], in [3], in test [4], in test [5], in test [15] and in test [8] was “inactive” in each case. In addition, the Potency entry in test [10], in [11] and in test [12] was “inactive” throughout. The Potency in test [2] is 29.9 µM (active); in [13], 59.6 µM (active).
Take `O=C1NC(=O)[C@@H]2CC=CC[C@H]12`: the Potency entry in [1], in test [4], in test [6], in [8], in test [9] and in test [10] was “inactive” throughout. For the same compound, the Potency result in test [11] and in test [12] was “inactive” each time. For the same compound, the Potency in test [3] was 15.4 µM (active); in [16], 8.63 µM (active). Moreover, the compound was classed as inactive in test [7].
Consider `CC1(C)[C@@H](O)CC[C@]2(C)[C@H]3C(=O)C=C4[C@@H]5C[C@@](C)(C(=O)O)CC[C@]5(C)CC[C@@]4(C)[C@]3(C)CC[C@@H]12`, for which the Potency entry in [1], in test [3], in test [4], in test [5], in [6] and in test [8] was “inactive” in each case. The Potency result in [11], in test [18], in [19] and in test [14] was “inactive” throughout. Moreover, in [2], the Potency was 60.4 µM (active). In addition, the max activation in [17] was 1.62%.
With `COC(=O)C1=C(C)NC(C)=C(C(=O)OCCN2CCN(C(c3ccccc3)c3ccccc3)CC2)C1c1cccc([N+](=O)[O-])c1` (centres undefined), the Potency entry in [1], in [2], in [3], in [4], in test [15] and in test [6] was “inactive” throughout. In addition, the Potency result in test [9], in [11], in test [13] and in test [19] was “inactive” in each case. Besides, the compound was classed as inactive in [7]. Also, the Potency in test [10] was 21.1 µM (active); in test [14], 2.75 µM (active).
In the case of `c1ccc(SSc2ccccc2)cc1`, the Potency result in test [1], in [3], in [16], in [4], in [6] and in [9] was “inactive” throughout. Also, the Potency result in test [11] and in test [12] was “inactive” throughout. Further, the result in [7] was inactive. The Potency in test [13] was 27.5 µM (active).
For `OC1CCC(C2CCCCC2)CC1` (centres undefined), the Potency entry in test [1], in test [3], in test [16], in [4], in [15] and in [6] was “inactive” each time. For the same compound, the Potency result in [8], in [9], in [10], in test [11], in test [12] and in [13] was “inactive” throughout. Also, the call in test [7] was inactive. In addition, the Potency in test [14] was 39.9 µM (active).
With `O=[N+]([O-])c1ccc(F)c(Cl)c1`, the Potency result in [1], in test [2], in test [3], in [4], in test [15] and in [6] was “inactive” each time. In addition, the Potency result in test [8], in [9], in [10], in [11], in test [12] and in [13] was “inactive” in each case. Moreover, in [14], the Potency result is “inactive”. Further, in [7], the call was inactive.
